The values that follow come from PubChem BioAssay (NCATS).

This assay can be described thus: qHTS profiling of the MIPE4 collection as inhibitors of Plasmodium falciparum (3D7) proliferation (AID 743344).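 Further: scaled between DMSO vehicle wells and 0.29 µM artemisinin as full inhibition.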 The note with it: P. falciparum 3D7 in erythrocytes, SYBR Green DNA fluorescence, 72 h; at 28.5 µM unless noted. The essentials: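 Parasite DNA was quantified by SYBR Green I fluorescence (ex 485, em 535 nm) after overnight lysis in saponin/Triton buffer at room temperature. Cultures at 0.3% parasitemia and 2.5% hematocrit were first exposed to compound for 72 h at 37 C; signals were normalised to artemisinin (0.29 uM) and vehicle wells.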
On the technique in general: In qHTS, concentration-response curves come from the screen itself.
As to `C[C@H](NC(=O)C(C#N)=Cc1cccc(Br)n1)c1ccccc1`, the parasite growth, % of DMSO control came out at 59.1%.

Compound `CC(C)C[C@H](NC(=O)CNC(=O)c1cc(Cl)ccc1Cl)B1OC(=O)CC(CC(=O)O)(C(=O)O)O1` (some centres not stated) showed a parasite growth, % of DMSO control of 4.74%. To `C=C[C@@H]1CN2CCC1C[C@H]2[C@H](O)c1ccnc2ccc(OC)cc12` (some centres not stated) belongs 10.4%. As for `CC(C)c1cnn2c(NCc3ccccc3)cc(NCCCCCCN)nc12`, the figure is 6.96%; as for `COc1cc(CCc2cc(NC(=O)c3ccc(N4C[C@@H](C)N[C@@H](C)C4)cc3)n[nH]2)cc(OC)c1`, 50.5%; as for `CN1CCc2c(c3ccccc3n2Cc2ccc(C(=O)NO)cc2)C1`, 5.11%. As for `Cc1noc(-c2ccc(CSCCC(=O)O)cc2)c1NC(=O)OC(C)c1ccccc1Cl` (configuration not stated), the figure is 41.1%. With `Cc1cnc(Nc2ccc(N3CCN(C)CC3)cc2)nc1Nc1cccc(S(=O)(=O)NC(C)(C)C)c1`, the parasite growth, % of DMSO control worked out at 5.3%. `OCC(O)C(O)C(O)CO` (configuration not stated) returned a parasite growth, % of DMSO control of 88.8%. To `Cn1cc(-c2ccc3ncc(Cc4ccc5ncccc5c4)n3n2)cn1` belongs 26.2%; to `O=C(O)[C@H](CC(=O)N1C[C@@H]2CCCC[C@H]2C1)Cc1ccccc1`, 71.6%.

On to `O=C(CCCCCCC(=O)Nc1cccnc1)NO`, for which the parasite growth, % of DMSO control is 5.14%. To `CCOC(=O)N1CCN([N+]([O-])=NOc2ccc([N+](=O)[O-])cc2[N+](=O)[O-])CC1` belongs 67.7%; to `O=C(Nc1cc2cc[nH]c2cn1)c1ccccc1`, 76.5%. Take `N#Cc1cc(NC(=O)Nc2nnc(-c3ccncc3)s2)ccc1-c1cn[nH]c1`: the parasite growth, % of DMSO control was found to be 45.1%. As for `Cn1cnc2c(F)c(Nc3ccc(Br)cc3F)c(C(=O)NOCCO)cc21`, the figure is 86.6%; as for `C#Cc1cccc(Nc2ncnc3cc(OCCOC)c(OCCO)cc23)c1`, 6.81%.
